According to PubChem BioAssay (EPA / NIEHS):
Some compounds were tested as several samples or in several runs, with calls that do not always agree. Active and inactive are the calls of the source. The calls were made as follows: active = hit-call score of the fitted dose curve at least 0.9, where 1 is the maximum; inactive = score below 0.9.

These compounds were tested on Matrix Metallopeptidase 1 (MMP1), MMP1 (gene 4312) (assay: BSK_BE3C_MMP1: BioMAP Diversity Plus: BE3C Assay for Matrix Metallopeptidase 1 (MMP1) Biomarker Activity (AID 2283024)). Conditions: primary human bronchial epithelial cells; actives raise or lower the signal.
Description: BSK_BE3C is a cell-based, multiplexed-readout assay that uses bronchial epithelial cell, a human lung primary cell, with measurements taken at 24 hours after chemical dosing in a 96-well plate.BSK_BE3C_MMP1 is an assay component measured in the BSK_BE3C assay. It measures MMP-1 antibody related to regulation of gene expression using ELISA technology.Data from the assay component BSK_BE3C_MMP1 was analyzed into 1 assay endpoint. This assay endpoint, BSK_BE3C_MMP1, was analyzed with bidirectional fitting relative to DMSO as the negative control and baseline of activity. Using a type of binding reporter, gain or loss-of-signal activity can be used to understand changes in the signaling as they relate to the gene MMP1. Furthermore, this assay endpoint can be referred to as a primary readout, because this assay has produced multiple assay endpoints where this one serves a signaling function. To generalize the intended target to other relatable targets, this assay endpoint is annotated to the protease intended target family, where the subfamily is matrix metalloproteinase.
The levels of cell surface (or secreted, indicated by the prefix "s") biomarker endpoints were measured by ELISA. Overt cytotoxicity to cells in confluent adherent cultures (all systems other than the BT system) was assessed by measuring total protein levels using sulforhodamine B (SRB) staining in parallel cultures at the time of biomarker measurements, indicated as SRB endpoints. For proliferation assays for adherent cell types, individual cell types are cultured at sub-confluence and relative cell numbers quantified by SRB staining at time points optimized for each system (48 h: 3C and CASM3C systems; 72 h: BT and HDF3CGF systems; 96 h: SAg system). SRB was performed by staining cells with 0.1% SRB after fixation with 10% TCA and reading wells at 560 nm.Viability and proliferation of PBMC (T cells) was quantified by Alamar Blue reduction for the SAg and BT systems. For PBMC viability (referred to as PBMC Cytotoxicity within the assay endpoint names), cells were plated (75,000/well in a 96-well plate) and then chemical samples added for 1 h before addition of activators, SEB and TSST-1 (20 ng/mL final concentration each). Cells were incubated for 90 h. Then, Alamar Blue (20 uL/well) (Invitrogen, Cat DAL1100) was added for 6 h, and the plates were read with a fluorescence microplate reader at 546/580 nm (excitation/emission). For PBMC proliferation, cells were plated and activated as above but incubated for only 16 h prior to addition of Alamar Blue. Plates were read after 6 h.
`COC[C@H](C)N(C(=O)CCl)c1c(C)csc1C` was tested, and the outcome was “inactive”.
`Cn1sc(Cl)cc1=O` was tested, and the outcome was “inactive”.
With `CCOP(=S)(OCC)Oc1nc(Cl)c(Cl)cc1Cl` the outcome was “inactive”.
`CC12CC1(C)C(=O)N(c1cc(Cl)cc(Cl)c1)C2=O` (stereo not given) was tested, and the outcome was “inactive”.
For `O=C(O)C(F)(F)C(F)(F)C(F)(F)C(F)(F)C(F)(F)C(F)(F)F`, the outcome was “inactive” and the AC50 was 13.6 µM (active).
`NC(=O)O` was tested, and the outcome was “inactive”.
In the case of `CC(C)(OO)c1ccccc1`, the outcome is reported as “inactive”.
`COP(=S)(OC)Oc1ccc(S(=O)(=O)N(C)C)cc1` was tested, and the outcome was “inactive”.
For `COc1cc(-c2ccc(N)c(OC)c2)ccc1N`, the AC50 was 4.7 µM (active) and the outcome was “inactive”.
In the case of `O=S(=O)(c1ccc(Cl)cc1)c1ccc(Cl)cc1`, the outcome is reported as “inactive”.
With `CC(C)c1ccc(CO)cc1` the outcome was “inactive”.
In the case of `O=[N+]([O-])c1ccc(O)c([N+](=O)[O-])c1`, the outcome is reported as “inactive”.
With `OCc1ccco1` the outcome was “inactive”.
In the case of `COP(=S)(OC)Oc1c(Cl)cc(C)cc1Cl`, the outcome is reported as “inactive”.
In the case of `Oc1ccc(-c2ccccc2)cc1`, the outcome is reported as “inactive”.
With `CCOP(=S)(OCC)SCCS(=O)(=O)CC` the outcome was “inactive”.
With `CC1(C)Cc2cccc(O)c2O1` the outcome was “inactive”.
`C=CC(=O)OCCCCCC(C)C` was tested, and the outcome was “inactive”.
For `CCCCC(CC)CO[N+](=O)[O-]` (stereo not given), the outcome was “inactive”.
For `CCOC(=O)/C=C(C)/C=C/C[C@@H](C)CCCC(C)C`, the outcome was “inactive”.
With `O=C(Nc1ccc2[nH]ccc2c1)c1cc2cc(F)ccc2n1Cc1cccc(F)c1` the AC50 was 9.72 µM (active).
`CCSC(C)CC1CC(=O)C(C(CC)=NOC/C=C/Cl)=C(O)C1` (stereo not given) was tested, and the outcome was “inactive”.
`Nc1ccc(-c2ccc(N)c(Cl)c2)cc1Cl` was tested, and the outcome was “inactive”.
In the case of `CC(C)CCCCCCOC(=O)c1ccccc1C(=O)OCCCCCCC(C)C`, the outcome is reported as “inactive”.
In the case of `Nc1cccc2ccccc12`, the outcome is reported as “inactive”.
For `CCN1CCC2(CC1)COc1cc3c(cc12)N(C(=O)c1ccc(-c2ccc(-c4nnc(C)o4)cc2C)cc1)CC3`, the outcome was “inactive”.
For `Nc1ncc([N+](=O)[O-])s1`, the outcome was “inactive”.
In the case of `O=C(O)CCC(F)(C(F)(F)F)C(F)(F)F`, the outcome is reported as “inactive”.
`ClC1=C(Cl)[C@]2(Cl)[C@H]3[C@H]([C@H]4C=C[C@H]3C4)[C@@]1(Cl)C2(Cl)Cl` was tested, and the outcome was “inactive”.
`COc1cc(OC)nc(NC(=O)NS(=O)(=O)c2ncccc2C(=O)N(C)C)n1` was tested, and the outcome was “inactive”.
With `COC(=O)Cc1ccccc1` the outcome was “inactive”.
In the case of `BrCCBr`, the outcome is reported as “inactive”.
In the case of `CCCCCCCCc1ccc(O)cc1`, the AC50 is reported as 31.7 µM (active).
`CC(C)(C)c1cc(O)ccc1O` was tested, and the AC50 was 8.5 µM (active).
For `CC(=O)[O][Hg][c]1ccccc1`, the AC50 was 2.93 µM (active).
In the case of `Oc1c(I)cc(I)cc1I`, the AC50 is reported as 6.77 µM (active).
`C(=NC1CCCCC1)=NC1CCCCC1` was tested, and the AC50 was 36.5 µM (active).
`CCC(C)(C)c1ccc(O)c(C(C)(C)CC)c1` was tested, and the AC50 was 34.8 µM (active).
